Screening data as filed in PubChem BioAssay.
Mcl1 Noxa PPI: Mcl-1/Noxa interaction inhibition | TR-FRET Mcl-1/Noxa peptide binding, 2 h | inhibition, % at 21.7 µM | actives 1.5% (n = 220,000);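 active = compounds that cut the protein-peptide binding signal by more than 50% relative to plate controls in a single-dose test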;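 also: His-tagged Mcl-1 with rhodamine Noxa BH3 peptide and terbium anti-His antibody; 0% = Mcl-1 plus Noxa peptide wells and 100% = peptide-only wells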
Target sequence (Q07820 whole entry, looked up): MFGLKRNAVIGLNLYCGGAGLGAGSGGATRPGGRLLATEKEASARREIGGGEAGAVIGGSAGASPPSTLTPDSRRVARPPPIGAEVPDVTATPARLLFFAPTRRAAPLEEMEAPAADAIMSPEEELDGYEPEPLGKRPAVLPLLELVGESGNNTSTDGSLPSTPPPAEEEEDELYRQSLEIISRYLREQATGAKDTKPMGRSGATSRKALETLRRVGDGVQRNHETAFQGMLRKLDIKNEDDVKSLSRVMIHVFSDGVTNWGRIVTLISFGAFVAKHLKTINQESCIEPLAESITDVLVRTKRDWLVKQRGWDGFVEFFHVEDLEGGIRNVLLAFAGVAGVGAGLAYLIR
Mcl1-Bid inh: disrupts binding of human Mcl-1 to Bid peptide | TR-FRET Mcl-1/Bid-Dy647 peptide binding, 1536-well | inhibition, % at 21.7 µM | actives 0.97% (n = 220,000) | AID 1021;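 active = compounds that cut the binding signal by more than half at the single screening dose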;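 also: His-tagged Mcl-1 with europium anti-His antibody binding Bid BH3 peptide; 0% = Mcl-1 plus peptide wells and 100% = peptide-only wells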
14-3-3 Bad PPI: disrupts binding of bovine 14-3-3 zeta to phospho-Bad peptide; actives 0.71% (n = 220,000); inhibition, % at 21.7 µM; TR-FRET 14-3-3zeta/Dy647-pBad peptide displacement, 1 h; AID 781; P63103;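 active = inhibition above about 70%, limit read from the data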;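 also: 0% = full 14-3-3 plus peptide FRET controls and 100% = background without 14-3-3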
Target sequence (P63103 whole entry, looked up): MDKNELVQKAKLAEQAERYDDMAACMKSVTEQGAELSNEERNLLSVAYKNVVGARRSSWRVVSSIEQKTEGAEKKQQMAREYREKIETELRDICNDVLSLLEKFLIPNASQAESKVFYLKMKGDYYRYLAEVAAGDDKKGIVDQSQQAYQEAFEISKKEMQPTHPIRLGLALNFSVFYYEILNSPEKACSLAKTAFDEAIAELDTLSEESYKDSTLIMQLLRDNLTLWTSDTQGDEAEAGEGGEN
NCF1 inh: p47phox (human) inhibition; inhibition, % at 24.7 µM; actives 0.53% (n = 220,000); p47phox/p22phox peptide binding, fluorescence polarization, 2 h; P14598;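 also: 0% = p47phox with labelled peptide and 100% = labelled peptide alone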
eIF4E-4G inh: blocks eIF4E binding to eIF4G | P63073+Q04637 | actives 0.37% (n = 220,000) | TR-FRET eIF4E-eIF4GI(517-606) binding, 2 h | inhibition, % at 21.7 µM;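 also: 0% = full FRET control wells and 100% = background wells lacking eIF4GI fragment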
Mcl-1 Bim block: human Bim-Mcl-1 interaction inhibition; Q07820; Bead-based flow cytometry, Bim peptide-Mcl-1 binding; inhibition, % at 10 µM; actives 0.1% (n = 190,000); AID 1009; in the data active = inhibition above about 40%;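 also: 0% = no compound tracer wells and 100% = peptide blocker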
* marks the source's active call; other numbers are inactive results; [ ] = remark or other dose. An excerpt weighted towards active compounds, which were near 3.3% of everything screened.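 The calls were made as follows, unless noted: active = inhibition above about 30% (limit read from the data); inactive = the rest.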

Screening Cc1ccc(/C=C2\SC(=S)N(C(Cc3ccccc3)C(=O)O)C2=O)cc1 (centres undefined) returned Mcl1 Noxa PPI 23, Mcl1-Bid inh 20, 14-3-3 Bad PPI -13, NCF1 inh -8, eIF4E-4G inh -1 and Mcl-1 Bim block 0.
Screening CC(C)c1ccccc1NC(=O)C1CN(S(=O)(=O)c2ccccc2)CCN1S(=O)(=O)c1ccccc1 (centres undefined) returned Mcl1 Noxa PPI 5, Mcl1-Bid inh -15, 14-3-3 Bad PPI -13, NCF1 inh -9, eIF4E-4G inh 11 and Mcl-1 Bim block -2.
For COc1ccc(OCC(=O)N/N=c2\oc3c(OC)cccc3cc2C(N)=O)cc1 the results were Mcl1 Noxa PPI 2, Mcl1-Bid inh -121, 14-3-3 Bad PPI 1, NCF1 inh 4, eIF4E-4G inh 7 and Mcl-1 Bim block -6.
C/C(=N/NC(=O)c1cc2ccccc2cc1O)C1C(=O)c2ccccc2C1=O was read as Mcl1 Noxa PPI 92*, Mcl1-Bid inh 2, 14-3-3 Bad PPI 8, NCF1 inh -77, eIF4E-4G inh 3 and Mcl-1 Bim block 3.
C/C=C(\C)C(=O)NCCN1C2=NC[C@@H](Cc3ccccc3)N2C[C@H]1Cc1ccc(O)cc1 was read as Mcl1 Noxa PPI 11, Mcl1-Bid inh -1, 14-3-3 Bad PPI -8, NCF1 inh -8, eIF4E-4G inh 0 and Mcl-1 Bim block -1.
`O=C(CSc1nnc(-c2ccncc2)o1)NCc1ccccc1` gave Mcl1 Noxa PPI -1, Mcl1-Bid inh -4, 14-3-3 Bad PPI -1, NCF1 inh -3, eIF4E-4G inh 6 and Mcl-1 Bim block -5.
O=C(O)CN1C(=O)/C(=C/c2ccsc2)SC1=S was read as Mcl1 Noxa PPI 2, Mcl1-Bid inh -32, 14-3-3 Bad PPI 10, NCF1 inh -51, eIF4E-4G inh 1 and Mcl-1 Bim block -2.
O=[N+]([O-])c1cc(CN2CCCC2)ccc1Sc1ccc(Cl)cc1 was read as Mcl1 Noxa PPI 11, Mcl1-Bid inh -29, 14-3-3 Bad PPI -9, NCF1 inh -4, eIF4E-4G inh -2 and Mcl-1 Bim block 0.
For COc1ccc(-n2c(=S)[nH]c3cc(C(=O)NCc4ccco4)ccc3c2=O)cc1OC the results were Mcl1 Noxa PPI 23, Mcl1-Bid inh -30, 14-3-3 Bad PPI 6, NCF1 inh 4, eIF4E-4G inh 2 and Mcl-1 Bim block 0.
CCn1c(C)nc2cc(C(=O)N/N=C/c3ccc(O)c(O)c3O)ccc21 was read as Mcl1 Noxa PPI 95*, Mcl1-Bid inh 42, 14-3-3 Bad PPI 36, NCF1 inh -5, eIF4E-4G inh 78* and Mcl-1 Bim block 11.
O=C(Cc1ccccc1)Nc1ccc(N2CCOCC2)cc1 was read as Mcl1 Noxa PPI -6, Mcl1-Bid inh -52, 14-3-3 Bad PPI -13, NCF1 inh 4, eIF4E-4G inh 3 and Mcl-1 Bim block 1.
`COc1ccccc1N1CCN(CC(=O)NCC2CCCO2)CC1` (centres undefined) gave Mcl1 Noxa PPI 33, Mcl1-Bid inh 47, 14-3-3 Bad PPI 75*, NCF1 inh 0, eIF4E-4G inh 8 and Mcl-1 Bim block -16.
CCOC(=O)C1=C(CP(=O)(c2ccccc2)c2ccccc2)NC(=O)NC1c1ccc(OC)cc1 (centres undefined) was read as Mcl1 Noxa PPI 4, Mcl1-Bid inh -3, 14-3-3 Bad PPI 8, NCF1 inh 1, eIF4E-4G inh -3 and Mcl-1 Bim block 74*.
`Cc1cc(C)n(CCc2nc(-c3ccco3)cs2)n1` gave Mcl1 Noxa PPI 53*, Mcl1-Bid inh -33, 14-3-3 Bad PPI -11, NCF1 inh -20, eIF4E-4G inh 2 and Mcl-1 Bim block -20.
For O=C(NCc1ccco1)C1CCN(Cc2ccc(F)cc2)CC1 the results were Mcl1 Noxa PPI 33, Mcl1-Bid inh 28, 14-3-3 Bad PPI 80*, NCF1 inh -1, eIF4E-4G inh -8 and Mcl-1 Bim block 4.
Screening COc1ccc(-c2cc3ccccc3oc2=O)cc1NC(=S)NC(=O)c1ccc2c(c1)OCCO2 returned Mcl1 Noxa PPI -47, Mcl1-Bid inh -3, 14-3-3 Bad PPI 77*[fluorescence artefact?], NCF1 inh 25, eIF4E-4G inh -42 and Mcl-1 Bim block -4.
For CCCCNC(=O)Cn1c2c(c(-c3ccccc3Cl)cc1=O)CCC2 the results were Mcl1 Noxa PPI 11, Mcl1-Bid inh -14, 14-3-3 Bad PPI -8, NCF1 inh 81*, eIF4E-4G inh 2 and Mcl-1 Bim block 1.
`Cc1ccccc1OCC(=O)N/N=C/c1ccccn1` gave Mcl1 Noxa PPI -1, Mcl1-Bid inh -14, 14-3-3 Bad PPI 2, NCF1 inh 0, eIF4E-4G inh 4 and Mcl-1 Bim block 64*.
For CC1Cc2nc(SCC(=O)N3CCc4ccccc43)n(C)c(=O)c2S1 (centres undefined) the results were Mcl1 Noxa PPI 11, Mcl1-Bid inh -12, 14-3-3 Bad PPI -22, NCF1 inh 34*, eIF4E-4G inh -3 and Mcl-1 Bim block 0.
Screening Cc1ccc(NC(=O)c2c(-c3ccccc3)noc2C)nc1 returned Mcl1 Noxa PPI -9, Mcl1-Bid inh -31, 14-3-3 Bad PPI 2, NCF1 inh 6, eIF4E-4G inh 0 and Mcl-1 Bim block -9.
For COc1ccc(N(C(=O)C(C)C)S(=O)(=O)c2cccc3cccnc23)cc1 the results were Mcl1 Noxa PPI -4, Mcl1-Bid inh -11, 14-3-3 Bad PPI 1, NCF1 inh 59*, eIF4E-4G inh 11 and Mcl-1 Bim block -2.
For Cc1cccn2cc(COc3ccc(-c4ccccc4)cc3)nc12 the results were Mcl1 Noxa PPI 11, Mcl1-Bid inh -8, 14-3-3 Bad PPI 79*, NCF1 inh -34, eIF4E-4G inh 2 and Mcl-1 Bim block -4.
Cc1cnc(C)c(N2CCN(Cc3nc(-c4ccccc4)no3)CC2)n1 was read as Mcl1 Noxa PPI 11, Mcl1-Bid inh -40, 14-3-3 Bad PPI -4, NCF1 inh -4, eIF4E-4G inh 4 and Mcl-1 Bim block 10.
`O=[N+]([O-])c1ccccc1Sc1nccn1Cc1ccccc1` gave Mcl1 Noxa PPI -5, Mcl1-Bid inh -15, 14-3-3 Bad PPI 6, NCF1 inh -1, eIF4E-4G inh -2 and Mcl-1 Bim block 7.
Screening COc1ccc(Cc2nnc(N/N=C(\C)c3ccccc3)[nH]c2=O)cc1OC returned Mcl1 Noxa PPI -26, Mcl1-Bid inh -10, 14-3-3 Bad PPI -3, NCF1 inh -1 and eIF4E-4G inh -1.
`COc1cc(-c2nc(-c3ccccc3)c(-c3cccs3)[nH]2)cc(OC)c1O` gave Mcl1 Noxa PPI 55*, Mcl1-Bid inh -29, 14-3-3 Bad PPI -2, NCF1 inh -43, eIF4E-4G inh 7 and Mcl-1 Bim block 4.
For O=C(/C=C/Nc1ccc(F)cc1)c1ccc(Br)cc1 the results were Mcl1 Noxa PPI -7, Mcl1-Bid inh -12, 14-3-3 Bad PPI -4, NCF1 inh -13, eIF4E-4G inh 1 and Mcl-1 Bim block -2.
